Test results reported in PubChem BioAssay AID743048 (Broad Institute, 2013).
Potency and affinity values are given separately.

Target: Paired box protein Pax-2 (Homo sapiens) (UniProt Q02962)
Test: PAX2 cell-based inhibition, dose response, selectivity assay for PAX8 inhibitor project, plate reader, dry powder samples (AID 743048)
Conditions: Pax2 cell-based reporter; series mostly up to 50 µM; activity, negative = inhibition: at the top concentration; call rule not given here

Chain of Paired box protein Pax-2 (Homo sapiens) (Q02962 whole entry, looked up): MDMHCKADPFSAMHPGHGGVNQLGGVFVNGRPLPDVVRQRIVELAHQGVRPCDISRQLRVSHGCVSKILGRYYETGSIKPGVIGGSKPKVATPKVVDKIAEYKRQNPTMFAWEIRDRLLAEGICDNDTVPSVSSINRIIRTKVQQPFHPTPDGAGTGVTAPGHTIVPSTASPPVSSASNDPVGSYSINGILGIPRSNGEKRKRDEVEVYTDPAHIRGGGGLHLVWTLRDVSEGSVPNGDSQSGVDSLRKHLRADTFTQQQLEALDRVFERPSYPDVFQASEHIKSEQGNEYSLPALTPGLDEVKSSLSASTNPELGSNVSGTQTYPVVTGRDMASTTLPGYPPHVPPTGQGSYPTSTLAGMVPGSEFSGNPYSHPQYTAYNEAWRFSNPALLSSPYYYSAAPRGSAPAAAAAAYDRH

activity, negative = inhibition, inactive:
O=C(CCS(=O)(=O)c1ccccc1)Nc1nc2ccc(F)cc2s1 1.29%
CN(C[C@H]1N[C@@H](CO)[C@@H]1c1ccc(C2=CCCC2)cc1)C(=O)c1ccncc1 34.4% [at 35 µM]
CC(C)c1cc(C(=O)OCC(=O)N2CCN(C(=O)c3ccco3)CC2)c(O)c(C(C)C)c1 -18%
CC(=O)Nc1ccc(NC(=O)c2nc(S(=O)(=O)Cc3ccccc3)ncc2Cl)cc1 79.9% [at 26 µM]
NS(=O)(=O)c1ccc(CCN2C(=O)/C(=C\c3ccc(Cl)cc3)SC2=S)cc1 -15.3%
CN(C[C@H]1N[C@@H](CO)[C@@H]1c1ccc(C2=CCCC2)cc1)C(=O)c1ccc(F)cc1 231% [at 35 µM]
Cc1ccc(-c2csc(NC3OC(=O)c4ccccc43)n2)cc1 (stereo not drawn) 9.07%
CC1(C)CC(=O)c2sc(NC(=O)CCS(=O)(=O)c3ccccc3)nc2C1 -5.34%
O=C1/C(=C/c2cccc(Br)c2)SC(=S)N1CCC(=O)N(CCO)c1ccccc1 9.59% [at 26 µM]
O=C(CCCN1C(=O)/C(=C\c2cccc(Br)c2)SC1=S)Nc1cccnc1 46.5%
C[C@@H]1CN([C@H](C)CO)C(=O)CCCn2cc(nn2)CO[C@H]1CN(C)C(=O)Nc1ccc(-c2cccs2)cc1 2.54% [at 35 µM]
C[C@H]1CN([C@@H](C)CO)C(=O)CCCn2nncc2CO[C@@H]1CN(C)C(=O)Nc1ccc(-c2cccs2)cc1 24.6% [at 35 µM]
N#C[C@@H]1[C@@H](c2ccc(-c3cccc(F)c3)cc2)[C@H](CO)N1C(=O)NC1CCCC1 -22.6% [at 35 µM]
COc1ccc(-c2cc(C(F)(F)F)nc(S(=O)(=O)CCCC(=O)Nc3cc(C)on3)n2)cc1OC 266% [at 26 µM]
COc1cccc2sc(N(CCCN(C)C)C(=O)CCS(=O)(=O)c3ccccc3)nc12 21.8%
CN(C[C@H]1N[C@@H](CO)[C@@H]1c1ccc(C2=CCCC2)cc1)C(=O)c1cccc(F)c1 279% [at 35 µM]
N#C[C@H]1N[C@H](CO)[C@@H]1c1ccc(C#Cc2ccccc2F)cc1 30.2% [at 35 µM]
O=C(CCCN1C(=O)/C(=C\c2cccc(Br)c2)SC1=S)Nc1ccccn1 43.3%
